In the supplement of paper PMC7411054:
Counter-ions that a name gives are not always drawn.

Legend:
Assay in all cases: lowest phenotypically active concentration; higher = less potent
Details in all cases: treatment time: 24 h
A549-CANX-COX4 = test system: A549-CANX-COX4
How it was run: (§1)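 Four wells per concentration (0.3, 1, 3 or 9 µM) were treated for 24 h in each of fifteen gene-edited reporter lines from A549, HepG2 and WPMY1 cells, then imaged live. After normalising live-cell features to solvent control wells, deviation was defined as ≥3 of 4 wells lying past the 95th percentile of control Euclidean distances. Reproducibility was defined as a median replicate Pearson correlation above the 95th percentile of non-replicates. Both had to hold for phenotypic activity.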

A549-TP53BP1-CLTA = test system: A549-TP53BP1-CLTA
How it was run: as §1

HepG2-CANX-COX4 = test system: HepG2-CANX-COX4
How it was run: as §1

HepG2-GM130-SQSTM1 = test system: HepG2-GM130-SQSTM1
How it was run: as §1

HepG2-TP53BP1-CLTA = test system: HepG2-TP53BP1-CLTA
How it was run: as §1

HepG2-TUBA1B-RELA = test system: HepG2-TUBA1B-RELA
How it was run: as §1

WPMY1-ACTB-RAB5A = test system: WPMY1-ACTB-RAB5A
How it was run: as §1

WPMY1-GM130-SQSTM1 = test system: WPMY1-GM130-SQSTM1
How it was run: as §1

WPMY1-TP53BP1-CLTA = test system: WPMY1-TP53BP1-CLTA
How it was run: as §1

WPMY1-TUBA1B-RELA = test system: WPMY1-TUBA1B-RELA
How it was run: as §1

SMILES	lowest phenotypically active concentration (A549-CANX-COX4)	lowest phenotypically active concentration (A549-TP53BP1-CLTA)	lowest phenotypically active concentration (HepG2-CANX-COX4)	lowest phenotypically active concentration (HepG2-GM130-SQSTM1)	lowest phenotypically active concentration (HepG2-TP53BP1-CLTA)	lowest phenotypically active concentration (HepG2-TUBA1B-RELA)	lowest phenotypically active concentration (WPMY1-ACTB-RAB5A)	lowest phenotypically active concentration (WPMY1-GM130-SQSTM1)	lowest phenotypically active concentration (WPMY1-TP53BP1-CLTA)	lowest phenotypically active concentration (WPMY1-TUBA1B-RELA)
CC(C)n1nc(-c2cc3cc(O)ccc3[nH]2)c2c(N)ncnc21	1 µM	1 µM	≤ 0.3 µM	≤ 0.3 µM	3 µM	1 µM	1 µM	1 µM	1 µM	3 µM
CCOC(=O)Nc1cc(-c2ccc(C)c(NS(C)(=O)=O)c2)nn2c(C)nnc12 [Bromosporine]	1 µM	1 µM	≤ 0.3 µM	1 µM	1 µM	1 µM	1 µM	1 µM	1 µM	1 µM
Cc1ccc(Nc2nccc(N(C)c3ccc4c(C)n(C)nc4c3)n2)cc1S(N)(=O)=O [pazopanib]	3 µM	1 µM	3 µM	3 µM	9 µM	–	9 µM	–	–	3 µM
CC(C)(C)Nc1nc(Nc2ccc(C(N)=O)cc2)cc(N)c1C#N	3 µM	3 µM	3 µM	3 µM	3 µM	3 µM	3 µM	3 µM	3 µM	9 µM
COc1cc2nc(N3CCN(C(=O)C4COc5ccccc5O4)CC3)nc(N)c2cc1OC (stereo unspecified) [doxazosin]	9 µM	9 µM	–	9 µM	9 µM	9 µM	9 µM	≤ 0.3 µM	9 µM	–
CCCCNNC(=O)c1ccc(Br)cc1	3 µM	3 µM	1 µM	1 µM	1 µM	9 µM	–	3 µM	9 µM	9 µM
Cn1cnc2c(F)c(Nc3ccc(Br)cc3Cl)c(C(=O)NOCCO)cc21 [selumetinib]	1 µM	≤ 0.3 µM	≤ 0.3 µM	≤ 0.3 µM	≤ 0.3 µM	1 µM	9 µM	3 µM	3 µM	–
CCc1cc(-c2n[nH]c(C)c2-c2ccc3c(c2)OCCO3)c(O)cc1O	3 µM	3 µM	3 µM	3 µM	3 µM	9 µM	3 µM	3 µM	3 µM	3 µM
N=C(N)c1ccc(OCCCCCOc2ccc(C(=N)N)cc2)cc1 [pentamidine]	≤ 0.3 µM	3 µM	9 µM	–	9 µM	9 µM	–	9 µM	–	–
Cc1cc2c(F)c(Oc3ncnn4cc(OC[C@@H](C)O)c(C)c34)ccc2[nH]1 [brivanib]	9 µM	9 µM	9 µM	9 µM	9 µM	9 µM	3 µM	–	3 µM	9 µM
COc1cc(O)cc(O)c1C(=O)/C=C/c1ccccc1 [Cardamonin]	9 µM	9 µM	9 µM	3 µM	–	9 µM	9 µM	9 µM	9 µM	9 µM
COc1cc2c(N3CCN(C(=O)Nc4ccc(OC(C)C)cc4)CC3)ncnc2cc1OCCCN1CCCCC1 [tandutinib]	9 µM	9 µM	9 µM	9 µM	9 µM	3 µM	9 µM	9 µM	–	9 µM
O=C1N=C(NCc2cccs2)S/C1=C\c1ccc2ncccc2c1	3 µM	3 µM	3 µM	9 µM	3 µM	3 µM	3 µM	1 µM	3 µM	3 µM
O=C(O)[C@]1(Cc2cccc(Nc3nccs3)n2)CC[C@@H](Oc2cccc(Cl)c2F)CC1	1 µM	1 µM	1 µM	≤ 0.3 µM	≤ 0.3 µM	≤ 0.3 µM	≤ 0.3 µM	–	≤ 0.3 µM	≤ 0.3 µM
CCCCCCCCCCNCCSSCc1ccc(Cl)cc1	9 µM	9 µM	1 µM	9 µM	9 µM	3 µM	–	9 µM	9 µM	–
S=C(S)N1CCCC1 [Pyrrolidinedithiocarbamate ammonium]	3 µM	9 µM	3 µM	9 µM	3 µM	9 µM	–	9 µM	–	–
CC(C)(C)c1nc(-c2cccc(NS(=O)(=O)c3c(F)cccc3F)c2F)c(-c2ccnc(N)n2)s1 [dabrafenib]	1 µM	≤ 0.3 µM	≤ 0.3 µM	≤ 0.3 µM	≤ 0.3 µM	≤ 0.3 µM	1 µM	–	–	1 µM
Nc1ncnc(Nc2ccc(OCc3ccccc3)c(Cl)c2)c1/C=N/OCCN1CCOCC1	9 µM	1 µM	–	9 µM	9 µM	9 µM	–	–	–	–
COC(=O)Nc1nc2ccc(C(=O)c3cccs3)cc2[nH]1 [Nocodazole]	≤ 0.3 µM	≤ 0.3 µM	≤ 0.3 µM	≤ 0.3 µM	≤ 0.3 µM	≤ 0.3 µM	≤ 0.3 µM	≤ 0.3 µM	≤ 0.3 µM	≤ 0.3 µM
O=C1c2ccccc2-c2nc3nonc3nc21	1 µM	3 µM	≤ 0.3 µM	3 µM	3 µM	3 µM	3 µM	–	–	3 µM
CNC(=O)c1cc(Oc2ccc(NC(=O)Nc3ccc(Cl)c(C(F)(F)F)c3)cc2)ccn1 [sorafenib]	9 µM	≤ 0.3 µM	3 µM	3 µM	9 µM	3 µM	≤ 0.3 µM	1 µM	–	9 µM
CC[C@]12CCCN3CCc4c(n(c5ccccc45)C(=O)C1)[C@@H]32 [Eburnamonine (-)]	9 µM	9 µM	–	–	9 µM	9 µM	9 µM	–	3 µM	9 µM

SMILES	lowest phenotypically active concentration (A549-CANX-COX4)	lowest phenotypically active concentration (A549-TP53BP1-CLTA)	lowest phenotypically active concentration (HepG2-CANX-COX4)	lowest phenotypically active concentration (HepG2-GM130-SQSTM1)	lowest phenotypically active concentration (HepG2-TP53BP1-CLTA)	lowest phenotypically active concentration (HepG2-TUBA1B-RELA)	lowest phenotypically active concentration (WPMY1-ACTB-RAB5A)	lowest phenotypically active concentration (WPMY1-GM130-SQSTM1)	lowest phenotypically active concentration (WPMY1-TP53BP1-CLTA)	lowest phenotypically active concentration (WPMY1-TUBA1B-RELA)
CC[C@H](CO)Nc1nc(NCc2ccccc2)c2ncn(C(C)C)c2n1 [Roscovitine]	9 µM	9 µM	3 µM	9 µM	3 µM	3 µM	9 µM	–	9 µM	9 µM
O=C(Nc1cccnc1)N1CCC(Cc2cccc(Oc3ccc(C(F)(F)F)cn3)c2)CC1	9 µM	9 µM	–	–	9 µM	9 µM	–	9 µM	–	–
C=CC(=O)Nc1cccc(CN2C(=O)N(c3c(Cl)c(OC)cc(OC)c3Cl)Cc3cnc(NCCCCN(CC)CC)nc32)c1 [FIIN 1 hydrochloride]	3 µM	3 µM	3 µM	≤ 0.3 µM	≤ 0.3 µM	≤ 0.3 µM	≤ 0.3 µM	≤ 0.3 µM	≤ 0.3 µM	1 µM
COc1ccc(-c2cnc(-c3cccc4c3-c3ccccc3C4=O)o2)cc1	≤ 0.3 µM	≤ 0.3 µM	–	–	–	–	≤ 0.3 µM	≤ 0.3 µM	≤ 0.3 µM	≤ 0.3 µM
O=c1c(-c2ccc(O)cc2)coc2cc(O[C@@H]3O[C@H](CO)[C@@H](O)[C@H](O)[C@H]3O)cc(O)c12 [Genistin]	9 µM	9 µM	–	–	–	–	9 µM	–	9 µM	–
CC(C)c1cnn2c(NCc3ccccc3)cc(NCCCCCCN)nc12 [BS 181 dihydrochloride]	9 µM	9 µM	–	–	–	–	–	–	9 µM	9 µM
C[C@@H](Nc1ncnc2[nH]c(-c3ccc(O)cc3)cc12)c1ccccc1 [PKI 166 hydrochloride]	3 µM	3 µM	9 µM	–	9 µM	9 µM	9 µM	3 µM	3 µM	9 µM
COc1c(Cl)cc2c([nH]c3cnccc32)c1NC(=O)c1cccnc1C [ML 120B dihydrochloride]	9 µM	–	9 µM	–	9 µM	–	–	–	–	–
CC(C)n1c(/C=C/[C@@H](O)C[C@@H](O)CC(=O)O)c(-c2ccc(F)cc2)c2ccccc21 [fluvastatin]	9 µM	9 µM	3 µM	1 µM	3 µM	3 µM	1 µM	1 µM	9 µM	3 µM
O=C(Nc1ccccc1)c1cc([N+](=O)[O-])ccc1Cl	9 µM	–	–	–	–	–	–	–	–	–
CCCCOc1c(C(=O)c2c(F)cc(C)cc2F)cnc2[nH]ncc12	≤ 0.3 µM	–	–	9 µM	3 µM	≤ 0.3 µM	≤ 0.3 µM	–	–	3 µM
Cc1cc2c(F)c(Oc3ncnn4cc(OC[C@@H](C)OC(=O)[C@H](C)N)c(C)c34)ccc2[nH]1 [brivanib-alaninate]	9 µM	9 µM	3 µM	9 µM	3 µM	9 µM	3 µM	3 µM	3 µM	3 µM
O=c1cc(-c2ccccc2)oc2c(O)c(O)ccc12 [7,8-Dihydroxyflavone]	9 µM	–	9 µM	9 µM	–	–	9 µM	9 µM	–	9 µM
Cc1cc(F)c(Nc2ncnc3cc(OCc4ccccc4)ccc23)cc1O	9 µM	–	–	–	–	–	–	–	–	9 µM
COc1cc2ncnc(Nc3cccc(Br)c3)c2cc1OC	1 µM	≤ 0.3 µM	–	9 µM	9 µM	9 µM	–	9 µM	3 µM	–
CCCOc1ccc(CCc2nc3cc(-c4c(C)noc4C)ccc3n2CCN2CCOCC2)cc1	9 µM	–	9 µM	–	9 µM	–	–	–	–	–
OCc1cc(C(O)CNCCCCCCOCCCCc2ccccc2)ccc1O (stereo unspecified) [salmeterol]	9 µM	–	–	9 µM	9 µM	9 µM	9 µM	1 µM	9 µM	9 µM
C=C1CC[C@@H]2[C@](C)(CO)[C@H](O)CC[C@@]2(C)[C@@H]1C/C=C1/C(=O)OC[C@H]1O [Andrographolide]	9 µM	–	3 µM	1 µM	3 µM	3 µM	–	9 µM	–	9 µM
Nc1ncnc2[nH]nc(Nc3ccc(F)cc3)c12	9 µM	–	–	9 µM	9 µM	9 µM	9 µM	3 µM	9 µM	9 µM
C=C1C(=O)O[C@@H]2C=C(C)CCC=C(C)CC[C@@H]12 [Costunolide]	9 µM	–	9 µM	3 µM	9 µM	–	9 µM	9 µM	9 µM	9 µM
O=C1/C(=C\c2ccncc2)CCC/C1=C\c1ccncc1	3 µM	–	3 µM	1 µM	3 µM	3 µM	3 µM	3 µM	9 µM	3 µM
O=S(=O)(c1cccc2c(O)nccc12)N1CCCNCC1 [HA 1100 hydrochloride]	9 µM	9 µM	≤ 0.3 µM	9 µM	1 µM	–	9 µM	9 µM	9 µM	3 µM
